A selection: hits, their analogues and other compounds. The true share with any hit is near 5.8%.
PINK1 modulator = modulators of PINK1 expression | PINK1 immunofluorescence, high-content cytometry, 24 h | Potency, µM (top dose mostly 76.6 µM), for inactives: top-dose activation (PINK1 increase), most hits filed as activators | actives 0.2% (n = 410,000) | AID 624263; active = well fitted activation curve with a large enough effect; inconclusive = small, poorly fitted or top-dose-only effect; cell line not stated here; note: % of control where 0% means no effect; nearly all actives have a fitted effect of over 65% in size
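PINK1 protein, normally rapidly degraded, was detected by immunofluorescence after 24 hour compound treatment of a stable cell line. Titration data (5 concentrations) came from laser-scanning cytometry, with CCCP-treated wells as controls.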
12-LOX inh = ALOX12 (human) lipoxygenase inhibition; actives 1.1% (n = 580,000); purified 12hLO, xylenol orange hydroperoxide absorbance; AID 1671190; P18054; Potency, µM (highest dose often 108 µM), without a hit: at the highest dose activity change, negative = inhibition, most hits filed as inhibitors; note: % is set by controls: 0 for no effect and ±100 for the full control effect
Target sequence (P18054 whole entry, looked up): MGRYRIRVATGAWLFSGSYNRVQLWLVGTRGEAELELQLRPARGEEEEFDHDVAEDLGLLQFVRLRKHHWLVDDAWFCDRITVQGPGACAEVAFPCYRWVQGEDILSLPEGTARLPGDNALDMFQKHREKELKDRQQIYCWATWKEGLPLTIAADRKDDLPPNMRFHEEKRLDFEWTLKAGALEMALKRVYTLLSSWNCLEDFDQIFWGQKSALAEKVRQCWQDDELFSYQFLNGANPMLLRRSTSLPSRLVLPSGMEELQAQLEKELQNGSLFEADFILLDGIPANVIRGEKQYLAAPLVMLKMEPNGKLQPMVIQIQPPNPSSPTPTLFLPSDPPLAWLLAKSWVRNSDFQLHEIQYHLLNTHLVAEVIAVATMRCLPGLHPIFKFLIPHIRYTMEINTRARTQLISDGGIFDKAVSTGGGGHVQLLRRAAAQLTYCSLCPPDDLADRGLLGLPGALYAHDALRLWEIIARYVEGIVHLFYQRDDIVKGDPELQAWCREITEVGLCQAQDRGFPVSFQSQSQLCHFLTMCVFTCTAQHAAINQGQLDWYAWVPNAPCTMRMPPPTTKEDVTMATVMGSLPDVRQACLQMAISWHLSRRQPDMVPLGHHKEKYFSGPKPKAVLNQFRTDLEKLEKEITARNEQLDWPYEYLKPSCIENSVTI
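Purified human 12hLO (150 nM final) in 25 mM Hepes, 0.01% Triton X-100, pH 7.0 was preincubated 15 min at room temperature with compound. Then 40 uM arachidonic acid was added, 30 min. Hydroperoxide was read by Fe-XO absorbance ratio 573/405 nm.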
MCF10A rereplic = DNA re-replication induction in MCF 10a cells; AID 624296; MCF 10A DNA re-replication, Hoechst nuclear intensity, 48 h; Potency, µM (doses to about 46.1 µM), inactives show at the top dose activity, positive = re-replication, hits mostly activators; actives 2.9% (n = 350,000); note: % of control where 0% means no effect; nearly all actives have a fitted effect of over 50% in size
KB-3-1 tox = KB-3-1 parental cell cytotoxicity; KB-3-1 viability, CellTiter-Glo ATP luminescence, 72 h; Potency, µM (series often up to 46.1 µM), usual class: cytotoxic; actives 1.4% (n = 400,000); AID 1347075; note: % is set by controls: 0 for no effect and ±100 for the full control effect; nearly all actives have a fitted effect of over 60% in size
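Here the drug-naive KB-3-1 line serves as comparator for MDR sub-line selectivity; cells received compound titrations, 72 h at 37 °C, then CellTiter-Glo readout.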
KB-V1 MDR tox = kills drug-selected multidrug resistant KB-V1 cells; KB-V1 MDR cells viability, CellTiter-Glo, 72 h; actives 3.4% (n = 400,000); AID 1347076; Potency, µM (doses to about 46.1 µM), actives largely listed as cytotoxic; note: % is set by controls: 0 for no effect and ±100 for the full control effect; nearly all actives have a fitted effect of over 60% in size
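qHTS viability screen in drug-selected KB-V1 MDR cells: 72 h compound treatment at 37 degrees C, ATP luminescence end point.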
SW480 rereplic = inducers of DNA re-replication in SW480 colon cancer cells | AID 624297 | SW480 DNA re-replication, Hoechst DNA content imaging, 48 h | Potency, µM (top dose mostly 46.1 µM), for inactives: at the top dose re-replication activation, usual class: activators | actives 1.8% (n = 340,000); note: % of control where 0% means no effect; nearly all actives have a fitted effect of over 55% in size
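Per well, 250 cells were exposed to pinned compound for 48 hr. Nuclear DNA was visualised with Hoechst (40 min, 37 C) and total object intensity recorded by fluorescence scanning.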
The depositor's hits bear a star; i = inactive; ? = inconclusive; / = no result shown; [ ] = remark or other dose. Unless noted, calls come from the whole dose curve; as a rule, active = well fitted curve in the direction sought with a large enough effect; inconclusive = small, poorly fitted or top-dose-only effect, or another doubt; inactive = no such curve, though single readings can be large; an effect the other way counts as inactive or inconclusive. Potency is the fitted concentration of half-maximal effect.

SMILES	PINK1 modulator	12-LOX inh	MCF10A rereplic	KB-3-1 tox	KB-V1 MDR tox	SW480 rereplic
C=CCn1c(Cc2cccs2)nnc1SCC(=O)c1ccc(F)cc1	-2.8%	?	?	i	i	?
CCCn1nc(NC(=O)c2cccs2)c2cc3ccccc3nc21	8.9%	?	5.8µM*	i	?	14.6µM*
O=S(=O)(c1ccccc1)c1nc(-c2ccc(F)cc2)oc1N1CCCCCC1	0.1%	-27.3%	/	i	?	/
Nc1cccc(-c2nc3cc(S(=O)(=O)c4ccc5oc(-c6cccc(N)c6)nc5c4)ccc3o2)c1	10.3%	-8.5%	?	?	?	6.51µM*
Cc1ccc(-c2cnoc2NC(=O)CSc2nc3c(c(=O)[nH]2)CCCC3)cc1	/	-11.3%	/	/	/	/
CCSc1nc(C)c(C)c(=O)[nH]1	0.2%	4.7%	4.1%	i	i	-8.9%
Cc1ccccc1Sc1c(C#N)c(-c2ccccc2)nn1C	7.08µM*	-28.1%	?	i	i	10.1%
CN(C)C(CNS(=O)(=O)c1ccc(Cl)cc1F)c1ccco1 (centres undefined)	-0.5%	15.0%	2.7%	i	18.4µM*	-1.1%
C=CCN(CC=C)Cc1c(O)ccc2c(=O)c(-c3ccccc3)coc12	0.3%	7.5%	20.6µM*	i	i	?
O=C(CNc1ccccc1C(=O)NCc1ccco1)NC(=O)NCc1ccccc1	/	-34.9%	/	/	/	/
Cc1ccccc1C(=O)N/N=C/c1ccccn1	0.6%	-13.4%	9.3%	?	20.6µM*	?
COc1ccc(S(=O)(=O)N(C)Cc2cnn(C)c2)cc1OC	/	33.2%	/	/	/	/
Cc1ccccc1/C=N/Nc1nc2ccccc2[nH]1	8.9%	29.3%	?	i	i	1.2%
O=Cc1ccc(O)c2ncccc12	-2.5%	/	1.64µM*	6.51µM*	?	7.31µM*
CCOC(=O)/C=C/C(=O)OCC(=O)Nc1ccc(Cl)cn1	1.1%	0.0%	20.6µM*	i	i	1.5%
C/C(=N\NC(=S)NCCc1ccccc1)c1ccc(Cl)cc1Cl	4.6%	44.7µM*	?	?	i	?
CCc1c(-c2ccc(OC)c(OC)c2)ncn1CCc1ccccc1OC	/	-13.4%	/	/	/	/
COc1cc(OC)c(NC(=O)N2c3ccccc3CC2c2nc(C3CC3)no2)cc1Cl (centres undefined)	/	56.8%	/	/	/	/
N#Cc1cccc(-c2nccc(-n3ccnc3)n2)c1	-0.4%	25.1µM*	/	/	/	/
CCCn1c(C)cnc1CC1CCCN(C(=O)c2ccncc2)C1 (centres undefined)	/	3.5%	/	/	/	/
Cc1cc(N2CCN(Cc3cn(C)nc3-c3cccc(Cl)c3)CC2)cc(C)n1	3.3%	-2.6%	?	9.2µM*	?	23.1µM*
Cc1ccc(C(=O)C[n+]2ccc(Cc3ccccc3)cc2)cc1	-0.1%	30.0%	11.2%	4.61µM*	i	-2.0%
Cn1c(C(=O)N2CCN(C(=O)c3ccccc3F)CC2)cc2ccccc21	/	16.1%	/	/	/	/
CCOCCc1nnc(N)s1	-5.0%[38.3 µM]	21.9%	8.2µM*	i	i	14.6µM*
Cn1c(CNC(=O)C(Cc2ccccc2)NS(=O)(=O)c2ccc(Cl)cc2)cc(=O)n(C)c1=O (centres undefined)	/	14.4%	/	/	/	/
SMILES	PINK1 modulator	12-LOX inh	MCF10A rereplic	KB-3-1 tox	KB-V1 MDR tox	SW480 rereplic
CCOC(=O)c1ccccc1NS(=O)(=O)c1ccc(OCC)cc1	5.7%[38.3 µM]	25.7%	13µM*	?	?	11.6µM*
CC(C)Cc1ccc(C(C)/C=C2/CCC(CN3CCCCC3)C2=O)cc1 (centres undefined)	-2.0%	?	14.6µM*	?	?	?
CN(Cc1ccccc1)C(=O)c1cc(-c2ccc(Br)cc2)on1	-1.3%[38.3 µM]	-7.1%	-2.8%	?	14.6µM*	2.5%
N#Cc1cccc(OCC(=O)c2ccc3ccccc3c2)c1	/	11.5%	/	/	/	/
c1ccc2c(c1)c1c(c3ccccc32)CN2CCCC2C1 (centres undefined)	-5.8%	?	?	?	16.4µM*	18.4µM*
O=S(=O)(c1ccc(OC(F)(F)F)cc1)N1CCC(O)(c2cccc(C(F)(F)F)c2)CC1	?	29.7%	14.4%	i	i	-2.3%
Cc1ccc(S(=O)(=O)N2CCN(C(=O)CCC(=O)Nc3ccc(Br)c(C)c3)CC2)cc1	-1.3%	?	-2.2%	i	13µM*	0.3%
CCN(CC)Cc1nc2c(c(=O)[nH]1)C1(CCCCC1)Cc1ccccc1-2	?	11.6%	5.8µM*	i	i	?
CCOc1ccccc1NC(=O)CSc1nc2ccccc2nc1N1CCCC1	3.7%	3.5%[57.4 µM]	14.6µM*	i	i	?
Cc1ccc(Sc2ccc(/C=N/O)cc2[N+](=O)[O-])cc1	0.1%	?	20.6µM*	i	i	?
CCOc1ccc(N(Cc2ccc(OC)c(OC)c2)C(=O)c2ccco2)cc1	0.6%	-2.9%	-2.1%	i	i	-4.5%
CCCc1noc(-c2ccn3c(CNC(=O)Cc4ccccc4OC)nnc3c2)n1	/	50.1µM*	/	/	/	/
COc1ccc2cnn(CC(=O)N(C)Cc3ccccc3)c(=O)c2c1OC	/	12.1%	/	/	/	/
CCc1cc(=O)[nH]c(SCCc2ccccc2)n1	-0.7%	/	?	13µM*	8.2µM*	3.3%
O=c1[nH]c(NNC(=S)NCc2ccccc2)nc2c1C1(CCCCC1)Cc1ccccc1-2	?	35.5µM*	11.6µM*	i	i	-39.2%
Nc1nccnc1C(=O)NCc1cc(Br)ccc1F	/	-35.8%	/	/	/	/
CCC1C(O)=C(c2ccccn2)C(=N)N1c1ccccc1 (centres undefined)	/	2.8%	13µM*	i	i	18.4µM*
CCn1nnnc1Sc1nc(C)nc2scc(-c3ccccc3)c12	0.3%	/	/	13µM*	i	/
O=S(=O)(c1ccc(Oc2ccc(Br)cc2)cc1)N1CCOCC1	7.5%	0.0%	1.1%	i	11.6µM*	-4.1%
CC(=O)c1ccc(NC(=O)C2CC(=O)N(C(C)(C)C)C2)cc1 (centres undefined)	/	-27.8%	/	/	/	/
